# Test results published in ChEMBL document CHEMBL4296182, “CO-ADD screening of NIH NCI Diversity Set V”.
# For part of these data: Potency and affinity values are given separately.
# Legend:
# Staphylococcus aureus = assay: Antibacterial activity against Staphylococcus aureus MRSA ATCC 43300 (CO-ADD:GP_020); MIC in CAMBH media using NBS plates, by Resazurin F(560/590); format: functional; settings: Concentration 20 uM, ASSAY_TEST Inhibition of Bacterial Growth, detection method Resazurin, Fluorescence (ex560/em590), MEDIA CAMHB, plate type 384well, CORNING #3640, time 18 hr
# Acinetobacter baumannii = assay: Antibacterial activity against Acinetobacter baumannii ATCC 19606 (CO-ADD:GN_034); MIC in CAMBH media using NBS plates, by Resazurin F(560/590); format: functional; settings: Concentration 20 uM, ASSAY_TEST Inhibition of Bacterial Growth, detection method Resazurin, Fluorescence (ex560/em590), MEDIA CAMHB, plate type 384well, CORNING #3640, time 18 hr
# Escherichia coli = assay: Antibacterial activity against Escherichia coli ATCC 25922 (CO-ADD:GN_001); MIC in CAMBH media using NBS plates, by Resazurin F(560/590); format: functional; settings: Concentration 20 uM, ASSAY_TEST Inhibition of Bacterial Growth, detection method Resazurin, Fluorescence (ex560/em590), MEDIA CAMHB, plate type 384well, CORNING #3640, time 18 hr
# Klebsiella pneumoniae = settings: Concentration 20 uM; ASSAY_TEST Inhibition of Bacterial Growth; detection method Absorption (OD600); MEDIA CAMHB; plate type 384well; NBS; CORNING #3640; time 18 hr
# Candida albicans = settings: 20 µM
# Cryptococcus neoformans = settings: Concentration 20 uM; ASSAY_TEST Inhibition of Fungal Growth; detection method Resazurin; Absorption (OD600-OD570); plate type 384well; NBS; CORNING #3640
SMILES,Inhibition (Staphylococcus aureus),Inhibition (Acinetobacter baumannii),Inhibition (Escherichia coli),Inhibition (Klebsiella pneumoniae),Inhibition (Candida albicans),Inhibition (Cryptococcus neoformans)
CSc1nc(C)cc(S)n1,0.72%,-7.16%,3.46%,5.27%,18.9%,-4.48%
COc1ccccc1C1OC2=Nc3cc([N+](=O)[O-])ccc3NC2=C1O (configuration not stated),8.5%,-1.62%,2.79%,1.15%,0.19%,-4.37%
O=C(Nc1ccc(Oc2ccc(NC(=O)Nc3ccc([N+](=O)[O-])cc3)cc2)cc1)Nc1ccc([N+](=O)[O-])cc1,16.59%,-20.31%,13.56%,15.1%,1.13%,-4.65%
Cc1ccc(NC(=O)N2CCCCC2)cc1[N+](=O)[O-],0.24%,-10.39%,3.85%,3.41%,6.56%,-11.71%
COc1ccc(NC(=O)CC(C)=O)c(OC)c1,5.13%,-8.6%,1.4%,22.3%,0.23%,-3.01%
NC(=O)C1=CC2C3C=CC2(O)C(=O)OC3O1 (configuration not stated),-0.72%,9.98%,-7.05%,15.67%,3.39%,2.22%
O=C1NC(=O)C(Cc2ccccc2)(c2cccnc2)N1 (configuration not stated),33.81%,2.65%,15.22%,9.85%,7.24%,16.94%
O=C(/C=C/c1cccnc1)/C=C/c1cccnc1,16.75%,4.07%,0.92%,20.07%,31.4%,-2.05%
COc1c(NC(C)=O)c2ccccc2c2ccccc12,12.56%,4.74%,1.88%,16.73%,5.3%,-2.59%
Cc1nc(O)c2c3c(sc2n1)CCCC3,1.78%,-6.79%,6.4%,-0.52%,-0.04%,-11.89%
CC1=CN2C(c3cccc([N+](=O)[O-])c3)=NON(c3ccc(C)cn3)C2C=C1 (configuration not stated),16.79%,-11.84%,19.37%,7.72%,17.2%,0.26%
CCCCn1ccnc1C,-0.22%,-5.26%,4.7%,8.98%,0.01%,-3.23%
O=C(O)c1cnn2c(S)ncnc12,16.65%,-14.23%,9.48%,8.17%,-0.99%,-3.32%
NCc1c(O)ccc2ccccc12,7.19%,-7.97%,-11.88%,11.42%,3.27%,15.16%
Clc1ccc(Oc2nc3c(Cl)cccc3s2)cc1Cl,12.48%,12.9%,4.52%,1.06%,1.36%,-15.72%
CCCCOC(=O)c1cccnc1,2.44%,-6.99%,12.49%,13.5%,1.04%,-0.89%
CCN(CC)c1ccc(/C=C/c2cc(-c3ccccc3)c3ccccc3n2)cc1,16.67%,5.92%,4.61%,11.78%,4.35%,-9.69%
CC(=O)Nc1ccc(OCCOc2ccc([N+](=O)[O-])cc2)cc1,16.53%,7.01%,2.93%,10.72%,-1.95%,-16.57%
Cc1nc(NCc2ccccc2)c2cc[nH]c2n1 [ROLODINE],-1.89%,-12.81%,4.8%,9.06%,2.35%,-8.43%

SMILES,Inhibition (Staphylococcus aureus),Inhibition (Acinetobacter baumannii),Inhibition (Escherichia coli),Inhibition (Klebsiella pneumoniae),Inhibition (Candida albicans),Inhibition (Cryptococcus neoformans)
NCC(=O)Nc1ccc(Cl)cc1C(=O)c1ccc[nH]1,-7.1%,-14.48%,6.3%,6.27%,1.44%,-13.13%
O[C@@H](c1cc(-c2ccc(C(F)(F)F)cc2)nc(C(F)(F)F)c1)[C@H]1CCCCN1,4.92%,7.22%,8.91%,19.18%,3.72%,-3.44%
ClCC(CNCc1ccccc1)c1ccccc1 (configuration not stated),7.68%,11.29%,0.62%,19.58%,5.41%,-7.48%
NC(=O)c1ccc2c(c1)S(=O)(=O)c1ccccc1C2=O,12.96%,-8.12%,-3.77%,24.13%,1.19%,-8.66%
COc1cc(S(N)(=O)=O)c(OC)cc1N,4.84%,-10.8%,11.54%,5.18%,1.19%,-0.85%
Cc1cccc(N2CCN(CC(O)COc3ccccc3Cl)CC2)c1 (configuration not stated),6.25%,7.51%,7.94%,12.03%,-0.3%,-18.69%
NC(=S)NC(=O)c1ccccc1,15.19%,-5.77%,13.89%,14.46%,2.89%,-5.13%
N#CC1=C2CCCCC2(O)NC1=O (configuration not stated),6.52%,-3.34%,7.41%,2.61%,-0.03%,-5.83%
O=C(Nc1ccc(Nc2ccncc2)cc1)c1ccc([N+](=O)[O-])cc1,-5.06%,12.27%,7.64%,10.28%,3.08%,-7.15%
O=C(C(Cl)Cl)N1CC2CCC(CC2)C1,-8.6%,7.03%,-13.8%,1.03%,-0.88%,23.84%
O=C(Nc1ccc(Br)c2ccccc12)c1ccc2ccccc2c1O,0.57%,-4.06%,-4.98%,22.07%,4.96%,1.39%
CC(C)(c1cc(Cl)c(O)c(CN2CCOCC2)c1)c1cc(Cl)c(O)c(CN2CCOCC2)c1,-6.13%,0.12%,12.95%,0.6%,-1.62%,-0.13%
CC(C)(C)NC(=O)c1ccc(C(=O)NC(C)(C)C)cc1,-9.07%,-9.96%,2.15%,15.3%,8.15%,-7.37%
N=C(N)Nc1ccc(NC(=N)N)cc1,18.17%,-6.06%,9.96%,17.17%,-1.51%,-0.62%
CCOc1ccc(NC(=O)N(O)C2(C#N)CCCCC2)cc1,13.16%,8.44%,2.02%,18.05%,5.54%,-2.32%
Cc1nc(Br)c(Br)c(C)c1Br,1.89%,-12.31%,7.33%,11.41%,4.5%,-9.77%
C=CCNc1ncnc2sc(SC)nc12,-6.85%,14.45%,5.94%,7.44%,10.1%,-10.12%
Nc1ncnc(N2CCOCC2)n1,-3.61%,-4.78%,-0.51%,0.72%,2.01%,-5.84%
